Assay [1] is described as follows: rapamycin-like changes in RPL19A-GFP expression – cell-based, S. cerevisiae, multiplex flow cytometry, primary screen (AID 1862; in the data active means percent of DMSO control GFP below about 86%;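 further: lower values mimic rapamycin by blocking the RPL19A rise seen in DMSO cells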). The note with it: S. cerevisiae RPL19A-GFP strain, flow cytometry fluorescence, 3 h; at 10 µM; stronger effect = lower value.
The nature of assay [2]: TOR pathway GLN3 branch reporter MEP2-GFP changes – S. cerevisiae, multiplex flow cytometry, primary screen (AID 1867;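 active means GFP response, as percent of the DMSO control, above the screen-wide mean plus 3 SD, about 139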;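 further: median GFP channel fluorescence of barcode-gated MEP2-GFP cells measured by flow cytometry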). The note with it: S. cerevisiae MEP2-GFP strain, 3 h, at 10 µM, stronger effect = higher value, 100% means same as DMSO wells. Background: A flow cytometer gives signals particle by particle.
Assay [3] in a line: TOR pathway RTG branch CIT2 reporter changes – S. cerevisiae, GFP fusion, multiplex flow cytometry, primary screen (AID 1870;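 active means percent response above a set limit, the screen-wide mean plus 3 SD, cut at about 130% in these data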;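 further: barcoded CIT2-GFP strain pooled with four other GFP strains with rapamycin as positive control; median GFP fluorescence per well over plate mean of DMSO wells so 100% = DMSO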). The note with it: S. cerevisiae CIT2-GFP expression, 3 h, at 10 µM, stronger effect = higher value.
Assay [4] in a line: TOR pathway LAP4-GFP level changes – S. cerevisiae, multiplex flow cytometry, primary screen (AID 1873;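 active means GFP signal, as percent of the solvent control, above the screen mean plus 3 SD, about 149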). The note with it: S. cerevisiae LAP4-GFP expression, 3 h, at 10 µM, stronger effect = higher value.
The nature of assay [5]: yeast AGP1-GFP level changes, GLN3 branch – cell-based, multiplex flow cytometry, S. cerevisiae, primary screen (AID 1887;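 active means GFP signal above the screen-wide mean plus 3 SD, that is over about 124.5% of the solvent control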;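 further: AGP1-GFP fusion strain of S. cerevisiae within a five-strain barcoded multiplex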). The note with it: 3 h, at 10 µM, stronger effect = higher value.
Assay [6] is described as follows: reduced mouse 2C T cell binding to pMHC/ICAM-1 vesicles – MLPCN validation set, flow cytometry, LFA-1/ICAM-1 modulator project, pilot screen (AID 2523;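 active means response below a set limit, under 55% cells CD8-positive and vesicle-bound, and CD8 cells' 90th-percentile brightness under 279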;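 on vesicle binding response: mean PE anti-B7-1 fluorescence of CD8+ cells relative to row control; 100% = QL9-loaded vesicles with DMSO vehicle in the same plate row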). The note with it: 2C mouse CD8+ T cells, at 7 µM, stronger effect = lower value; double positive events: measured here: CD8+/vesicle+ event percentage.
For assay [7], the target named is Integrin beta-1 (Homo sapiens) + Integrin alpha-4 (Homo sapiens) (UniProt P13612+P05556). Nature of the assay: alpha4beta1 integrin LIBS antibody binding reduction – U937 cells, HUTS-21 mAb, flow cytometry, validation set, VLA-4 allosteric modulator project, pilot screen (AID 2674;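 active means inhibition above 50%, about 3 SD of the validation set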;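 further: antibody binding induced by the VLA-4 ligand LDV present at three times its Kd; 0% = LDV ligand with antibody and no compound and 100% = antibody without LDV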). The note with it: HUTS-21 LIBS mAb binding, at 6.7 µM, stronger effect = higher value, binding induced by LDV ligand.
Integrin beta-1 (Homo sapiens) + Integrin alpha-4 (Homo sapiens), sequence (P05556 whole entry, looked up): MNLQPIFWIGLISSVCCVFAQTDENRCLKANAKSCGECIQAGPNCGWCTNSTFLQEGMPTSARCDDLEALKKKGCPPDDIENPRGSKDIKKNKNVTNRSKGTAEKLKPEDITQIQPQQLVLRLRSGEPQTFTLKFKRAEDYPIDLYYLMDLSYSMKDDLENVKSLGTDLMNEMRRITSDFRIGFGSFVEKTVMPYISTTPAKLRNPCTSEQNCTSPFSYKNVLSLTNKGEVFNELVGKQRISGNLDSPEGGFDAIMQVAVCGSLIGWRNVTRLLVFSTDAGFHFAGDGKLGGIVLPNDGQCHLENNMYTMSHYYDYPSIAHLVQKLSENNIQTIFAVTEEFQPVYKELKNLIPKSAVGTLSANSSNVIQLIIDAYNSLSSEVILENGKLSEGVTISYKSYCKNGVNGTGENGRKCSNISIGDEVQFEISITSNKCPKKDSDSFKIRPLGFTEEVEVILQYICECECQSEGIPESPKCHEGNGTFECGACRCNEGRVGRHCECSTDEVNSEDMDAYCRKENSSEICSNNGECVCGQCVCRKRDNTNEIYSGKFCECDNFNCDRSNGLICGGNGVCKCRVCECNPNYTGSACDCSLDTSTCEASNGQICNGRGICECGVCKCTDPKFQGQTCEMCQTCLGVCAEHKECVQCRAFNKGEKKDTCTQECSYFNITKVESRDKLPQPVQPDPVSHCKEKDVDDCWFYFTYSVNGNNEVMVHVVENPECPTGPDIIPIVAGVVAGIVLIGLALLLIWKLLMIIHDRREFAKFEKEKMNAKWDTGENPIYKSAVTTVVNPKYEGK
Integrin beta-1 (Homo sapiens) + Integrin alpha-4 (Homo sapiens), sequence (P13612 whole entry, looked up): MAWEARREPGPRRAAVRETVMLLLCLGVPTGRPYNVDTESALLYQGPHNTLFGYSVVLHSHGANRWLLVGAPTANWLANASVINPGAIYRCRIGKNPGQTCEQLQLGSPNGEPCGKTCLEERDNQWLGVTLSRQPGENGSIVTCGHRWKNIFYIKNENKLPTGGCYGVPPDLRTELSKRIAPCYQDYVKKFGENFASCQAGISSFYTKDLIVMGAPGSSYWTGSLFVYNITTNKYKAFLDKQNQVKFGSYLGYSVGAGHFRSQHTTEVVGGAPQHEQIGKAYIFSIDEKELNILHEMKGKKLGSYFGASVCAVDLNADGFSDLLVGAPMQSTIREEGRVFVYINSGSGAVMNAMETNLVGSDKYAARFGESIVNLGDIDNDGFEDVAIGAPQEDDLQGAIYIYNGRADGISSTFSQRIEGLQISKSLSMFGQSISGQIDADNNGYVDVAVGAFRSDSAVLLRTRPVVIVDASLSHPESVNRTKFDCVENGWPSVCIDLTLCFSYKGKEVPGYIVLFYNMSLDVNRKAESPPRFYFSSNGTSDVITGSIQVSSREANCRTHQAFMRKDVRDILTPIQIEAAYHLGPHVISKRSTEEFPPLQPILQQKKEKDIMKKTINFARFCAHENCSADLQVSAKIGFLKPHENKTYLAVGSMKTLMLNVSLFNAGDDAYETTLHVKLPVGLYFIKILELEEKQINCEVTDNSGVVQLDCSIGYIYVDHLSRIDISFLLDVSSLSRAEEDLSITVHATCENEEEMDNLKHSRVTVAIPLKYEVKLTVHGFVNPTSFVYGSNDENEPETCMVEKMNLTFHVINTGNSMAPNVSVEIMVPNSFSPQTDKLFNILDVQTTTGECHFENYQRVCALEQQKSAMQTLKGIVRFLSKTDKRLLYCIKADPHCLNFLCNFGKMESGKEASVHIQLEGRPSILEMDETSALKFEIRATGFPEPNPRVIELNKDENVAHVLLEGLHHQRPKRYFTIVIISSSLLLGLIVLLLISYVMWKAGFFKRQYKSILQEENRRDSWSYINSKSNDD

A short description of assay [8]: calorie-restriction mimetic ROS inhibitors, yeast – validation compound set, pilot screen (AID 2706;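 active means superoxide response below 65% of plate, a cut near 3 SD across the whole screen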;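 further: yeast exposed to compound for one week at 30 degrees C before staining; 100% = mean of all compound wells on the same plate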). The note with it: S. cerevisiae aging, superoxide DHE fluorescence; at 10 µM; stronger effect = lower value.
Assay [9] deals with Beta-adrenergic receptor kinase 1 (Homo sapiens) (UniProt P25098). Nature of the assay: GRK2 binders displacing RNA aptamer, biochemical, validation, human GRK2, bead flow cytometry (AID 488806;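 active means aptamer binding inhibition above 30%, about 3 SD of noise from non-fluorescent compounds; inactive means inhibition at or below 30%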). The note with it: bead-bound GRK2, FAM-aptamer displacement, at 10 µM, stronger effect = higher value.
Beta-adrenergic receptor kinase 1 (Homo sapiens), sequence (P25098 whole entry, looked up): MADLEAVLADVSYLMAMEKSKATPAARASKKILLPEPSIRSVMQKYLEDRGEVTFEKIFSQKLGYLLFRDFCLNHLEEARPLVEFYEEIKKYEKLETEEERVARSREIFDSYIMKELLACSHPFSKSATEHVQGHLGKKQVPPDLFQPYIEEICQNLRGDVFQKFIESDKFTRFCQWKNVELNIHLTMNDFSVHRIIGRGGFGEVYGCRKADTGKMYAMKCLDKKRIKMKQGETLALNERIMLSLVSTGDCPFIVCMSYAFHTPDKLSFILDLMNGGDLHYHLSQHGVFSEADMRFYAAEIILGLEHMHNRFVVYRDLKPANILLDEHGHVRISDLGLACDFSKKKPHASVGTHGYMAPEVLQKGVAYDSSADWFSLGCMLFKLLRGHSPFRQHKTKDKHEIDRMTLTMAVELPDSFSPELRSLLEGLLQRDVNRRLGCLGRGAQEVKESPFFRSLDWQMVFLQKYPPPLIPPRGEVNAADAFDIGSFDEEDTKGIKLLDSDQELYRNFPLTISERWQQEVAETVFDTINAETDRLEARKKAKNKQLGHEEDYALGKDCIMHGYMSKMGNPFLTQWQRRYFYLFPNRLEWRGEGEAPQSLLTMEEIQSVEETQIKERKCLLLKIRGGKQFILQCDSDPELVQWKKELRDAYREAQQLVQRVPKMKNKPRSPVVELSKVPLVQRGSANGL
Assay [10] deals with Beta-2 adrenergic receptor (Homo sapiens) (UniProt P07550). Description: agonist-induced loss of surface beta2AR – cell-based, FAP fluorogen, flow cytometry, validation set, pilot screen (AID 504459;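 active means percent response above 42, roughly 3 SD of non-fluorescent test compounds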;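 further: agonist-driven loss of surface beta2AR via internalization measured by FAP dye flow cytometry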). The note with it: Am2.2-beta2AR cells, at 10 µM, stronger effect = higher value.
Beta-2 adrenergic receptor (Homo sapiens), sequence (P07550 whole entry, looked up): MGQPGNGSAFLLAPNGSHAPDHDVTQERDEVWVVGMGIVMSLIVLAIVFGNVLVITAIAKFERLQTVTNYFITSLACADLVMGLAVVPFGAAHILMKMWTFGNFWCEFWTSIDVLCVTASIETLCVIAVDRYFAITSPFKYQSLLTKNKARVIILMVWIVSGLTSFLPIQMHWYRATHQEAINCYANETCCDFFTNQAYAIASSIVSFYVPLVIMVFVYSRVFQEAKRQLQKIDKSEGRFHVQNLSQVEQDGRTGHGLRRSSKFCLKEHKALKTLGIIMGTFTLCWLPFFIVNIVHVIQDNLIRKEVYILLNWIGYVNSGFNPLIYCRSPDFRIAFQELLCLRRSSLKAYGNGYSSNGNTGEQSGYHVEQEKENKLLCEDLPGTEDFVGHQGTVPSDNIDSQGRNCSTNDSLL
Assay [11] concerns the target AP-2 complex subunit beta (Homo sapiens) (UniProt P63010). Description: beta-arrestin/AP2 interaction blockers – biochemical, validation set, GST-AP2 beads, flow cytometry, pilot screen (AID 504541;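 active means inhibition above 54%, about 3 SD of non-fluorescent compounds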;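 further: AP2 carries R879A mutation and is captured from E. coli lysate; bead-bound FITC arrestin peptide fluorescence measuring arrestin peptide binding to AP2; 0% = DMSO wells and 100% = excess unlabeled arrestin peptide control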). The note with it: FITC arrestin peptide, at 10 µM, stronger effect = higher value, AP2 beta2 appendage fragment, R879A mutant.
The nature of assay [12]: cytosolic pH regulators acting via V-ATPase – S. cerevisiae, pHLuorin, HTS validation (AID 504600; in the data active means response above about 15%;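 further: plate controls were DMSO for no effect and reference compound for full effect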). The note with it: V-ATPase proton transport, at 10 µM, stronger effect = higher value.
Assay [13] concerns anti-desmoglein-3 scFv antibody binding to human DSG3. Description: blockers of pathogenic pemphigus antibody–desmoglein-3 binding – biochemical, validation compound set, bead-based, flow cytometry, pilot screen (AID 588368;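 active means binding below the plate cutoff, the plate median minus 3 SD, with a reading above zero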;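 further: signal is the median channel fluorescence of bead-bound GFP antibody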). The note with it: Protein G beads, DSG3-Fc, scFv-GFP binding, at 10 µM, stronger effect = lower value.
Assay [14] can be described thus: Nile Red efflux blockade in pump-expressing yeast – validation compound set, multiplex, phenotypic, pilot screen (AID 588506;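 active means efflux inhibition above 0.42, the validation set average plus 4 SD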;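 further: Nile Red retained in cells so higher fluorescence means more efflux inhibition; 0 = negative control wells and 1 = enniatin B 25 µM full block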). The note with it: S. cerevisiae pump-expressing triplex, Nile Red efflux flow cytometry; at 10 µM; stronger effect = higher value; the pumps come from Candida albicans.
Assay [15] concerns the target ATP-binding cassette sub-family B member 6 (Homo sapiens) (UniProt Q9NP58). Description: blockers of ABCB6-driven porphyrin uptake – K562-ABCB6 cells, flow cytometry, validation set, pilot screen (AID 588550).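 Further: 0% = DMSO wells and 100% = benzethonium chloride 70 µM positive control.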 The note with it: K562-ABCB6 porphyrin accumulation, 1 h, at 10 µM, stronger effect = higher value.
Assay [16] in a line: AML differentiation inducers, ER-HoxA9 marrow cells – cell-based, GFP/MAC1 double positive, flow cytometry, validation set, primary screen (AID 588685;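 active means differentiation response of at least 50%, scaled between solvent and reference control, from cells with both markers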;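 further: compound exposure lasts four days before antibody staining and flow analysis; 0% = DMSO wells and 100% = 5 µM fulvestrant positive control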). The note with it: stronger effect = higher value, normalized: vehicle 0, fulvestrant 100.

The term inhibition denotes the change of the read-out against control, counted positive when it falls.

Each structure is given as a SMILES string. Results filed as inconclusive are left out. Calls of active or inactive are those of the source.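 How the source made its calls, unless noted: active means inhibition above the screen-wide mean plus 3 SD, about 51%; inactive means the rest.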

AP-2 complex subunit beta (Homo sapiens), sequence (P63010 whole entry, looked up, the tested form may be a part, one chain of several): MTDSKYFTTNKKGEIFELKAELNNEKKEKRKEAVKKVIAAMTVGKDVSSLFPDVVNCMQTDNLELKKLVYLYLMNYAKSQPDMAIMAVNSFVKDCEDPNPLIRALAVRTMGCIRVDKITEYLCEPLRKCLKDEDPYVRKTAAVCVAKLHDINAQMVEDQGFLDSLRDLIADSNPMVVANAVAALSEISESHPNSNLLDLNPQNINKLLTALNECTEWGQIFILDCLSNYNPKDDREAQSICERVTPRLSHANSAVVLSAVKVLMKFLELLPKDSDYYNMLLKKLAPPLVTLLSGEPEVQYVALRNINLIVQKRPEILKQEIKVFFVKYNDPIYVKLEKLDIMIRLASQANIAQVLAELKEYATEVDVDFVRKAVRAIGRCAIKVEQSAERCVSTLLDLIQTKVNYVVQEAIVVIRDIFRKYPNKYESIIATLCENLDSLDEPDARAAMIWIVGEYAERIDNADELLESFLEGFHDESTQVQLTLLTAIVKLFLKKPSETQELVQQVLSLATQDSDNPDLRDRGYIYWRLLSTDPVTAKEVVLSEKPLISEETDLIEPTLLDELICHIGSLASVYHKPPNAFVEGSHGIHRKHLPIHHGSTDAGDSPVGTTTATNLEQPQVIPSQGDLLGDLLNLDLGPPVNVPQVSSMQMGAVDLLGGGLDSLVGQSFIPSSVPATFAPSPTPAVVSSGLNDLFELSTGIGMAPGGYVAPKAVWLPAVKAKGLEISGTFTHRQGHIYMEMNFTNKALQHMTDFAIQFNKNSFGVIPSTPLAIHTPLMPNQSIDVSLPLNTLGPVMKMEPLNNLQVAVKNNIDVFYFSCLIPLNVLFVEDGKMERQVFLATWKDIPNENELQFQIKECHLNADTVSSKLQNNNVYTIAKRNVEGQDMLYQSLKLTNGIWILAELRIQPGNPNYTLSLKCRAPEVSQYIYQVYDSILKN
ATP-binding cassette sub-family B member 6 (Homo sapiens), sequence (Q9NP58 whole entry, looked up): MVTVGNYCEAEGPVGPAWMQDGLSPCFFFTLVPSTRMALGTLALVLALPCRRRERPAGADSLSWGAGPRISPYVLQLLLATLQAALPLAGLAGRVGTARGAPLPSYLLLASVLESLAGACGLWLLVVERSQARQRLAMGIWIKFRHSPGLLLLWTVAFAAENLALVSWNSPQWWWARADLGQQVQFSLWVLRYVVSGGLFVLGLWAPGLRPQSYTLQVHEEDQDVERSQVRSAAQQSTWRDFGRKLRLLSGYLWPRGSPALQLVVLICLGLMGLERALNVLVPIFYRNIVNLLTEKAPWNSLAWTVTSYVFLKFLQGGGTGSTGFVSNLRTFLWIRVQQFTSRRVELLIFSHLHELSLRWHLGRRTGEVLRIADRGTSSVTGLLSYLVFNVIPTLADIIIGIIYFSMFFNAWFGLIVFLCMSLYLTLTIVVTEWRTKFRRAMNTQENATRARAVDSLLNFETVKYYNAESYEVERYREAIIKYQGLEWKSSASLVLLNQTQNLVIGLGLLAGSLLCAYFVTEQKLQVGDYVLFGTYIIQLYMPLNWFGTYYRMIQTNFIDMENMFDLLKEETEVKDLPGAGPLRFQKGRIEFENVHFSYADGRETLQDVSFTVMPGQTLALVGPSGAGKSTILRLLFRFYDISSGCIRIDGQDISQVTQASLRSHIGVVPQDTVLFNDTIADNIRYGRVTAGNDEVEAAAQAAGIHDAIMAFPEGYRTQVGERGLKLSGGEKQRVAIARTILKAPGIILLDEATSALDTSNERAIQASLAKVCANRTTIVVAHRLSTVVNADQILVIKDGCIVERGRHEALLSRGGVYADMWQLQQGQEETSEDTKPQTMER

For `O=C(COc1cc(O)c2c(=O)c3ccccc3oc2c1)OCc1ccccc1`, the percent of DMSO control GFP in [1] was 101% (inactive). The GFP response vs DMSO is 104% (inactive) in assay [2] and 85.5% (inactive) in assay [4]. For the same compound, the percent response of DMSO control in assay [3] was 109% (inactive). Also, the GFP response, % of DMSO in assay [5] was 97.6% (inactive). The compound further had a double positive events in assay [6] of 61%. The vesicle binding response in assay [6] was 152% (inactive). Moreover, the inhibition in [7] is -3.57% (inactive); in assay [11], -5.28% (inactive); in assay [15] it was 0% (inactive). Further, the superoxide response (% of plate) in assay [8] is 101% (inactive). Besides, the aptamer binding inhibition in [9] is -2% (inactive). The values for the response in assay [10] and in assay [12] were -4.65% (inactive) and 4.03% (inactive), respectively. Besides, the binding (% of control) in [13] is 93.3% (inactive). Further, the efflux inhibition (fraction of control) in assay [14] is -0.01 (inactive). The differentiation response in [16] was 12.9% (inactive).
For `Nc1ccc2nc(Cc3ccccc3)[nH]c2c1`, in assay [1], the percent of DMSO control GFP was 90.2% (inactive). The figures for the GFP response vs DMSO in [2] and in assay [4] were 150% (active) and 82.5% (inactive), respectively. The percent response of DMSO control in assay [3] is 108% (inactive). Further, the GFP response, % of DMSO in assay [5] was 89.4% (inactive). The double positive events in [6] was 60.5%. The vesicle binding response in assay [6] was 192% (inactive). Further, the inhibition in [7] is 3.55% (inactive); in [11], -0.76% (inactive); in [15] it was 3% (inactive). Also, the superoxide response (% of plate) in assay [8] is 102% (inactive). Also, in assay [9], the aptamer binding inhibition is 7% (inactive). The response in assay [10] is 10.6% (inactive); in assay [12], -0.84% (inactive). Moreover, the binding (% of control) in assay [13] is 98% (inactive). Further, the efflux inhibition (fraction of control) in [14] is 0.48 (active). Also, the differentiation response in [16] was 15.6% (inactive).
Consider `COc1cccc2c(=O)c(C/C=C(/C)Cl)c(C)[nH]c12`, for which the percent of DMSO control GFP in assay [1] was 107% (inactive). In addition, the GFP response vs DMSO in [2] was 103% (inactive); in [4], 131% (inactive). For the same compound, the percent response of DMSO control in [3] is 101% (inactive). Moreover, the GFP response, % of DMSO in assay [5] is 108% (inactive). Besides, the double positive events in [6] came out at 65.6%. For the same compound, the vesicle binding response in assay [6] was 6720% (inactive). Also, the inhibition in [7] is 6.4% (inactive); in assay [11], -8.34% (inactive); in assay [15], 3% (inactive). Further, in assay [8], the superoxide response (% of plate) was 107% (inactive). In addition, in assay [9], the aptamer binding inhibition is 3% (inactive). Moreover, the response in [10] was 3.25% (inactive); in assay [12], 3.49% (inactive). Moreover, the binding (% of control) in [13] is 95.7% (inactive). For the same compound, the efflux inhibition (fraction of control) in assay [14] was 0.01 (inactive). For the same compound, the differentiation response in assay [16] was -16.8% (inactive).
On to `CC(C)CC(=O)NC(NC(=O)CC(C)C)c1cccc([N+](=O)[O-])c1`, for which the percent of DMSO control GFP in assay [1] was 101% (inactive). Besides, the values for the GFP response vs DMSO in assay [2] and in [4] were 102% (inactive) and 100% (inactive), respectively. Also, the percent response of DMSO control in assay [3] was 111% (inactive). Besides, the GFP response, % of DMSO in assay [5] was 100% (inactive). In addition, in assay [6], the double positive events was found to be 60.1%. Further, the vesicle binding response in [6] is 118% (inactive). Further, the results for the inhibition in [7], in [11] and in [15] were 1.59% (inactive), 7.92% (inactive) and 11% (inactive), respectively. Besides, the superoxide response (% of plate) in assay [8] was 118% (inactive). For the same compound, the aptamer binding inhibition in assay [9] was 19% (inactive). The response in assay [10] was 3.17% (inactive); in assay [12], 3.51% (inactive). Further, the binding (% of control) in assay [13] was 99% (inactive). Moreover, in assay [14], the efflux inhibition (fraction of control) was 0.09 (inactive). The differentiation response in [16] is -8.96% (inactive).
For the compound `COc1cc2c(cc1OC)C(c1ccc(-c3cc(Cl)ccc3Cl)o1)=NCC2`, the percent of DMSO control GFP in assay [1] is 102% (inactive). In addition, the GFP response vs DMSO in [2] was 109% (inactive); in assay [4], 75.2% (inactive). In [3], the percent response of DMSO control was 101% (inactive). The GFP response, % of DMSO in assay [5] is 79.3% (inactive). Also, the double positive events in assay [6] was 59.5%. Also, the vesicle binding response in assay [6] is 228% (inactive). The inhibition in assay [7] was -53.7% (inactive); in [11] it was 17.6% (inactive); in assay [15] it was 3% (inactive). The superoxide response (% of plate) in assay [8] is 97.5% (inactive). For the same compound, in assay [9], the aptamer binding inhibition was 5% (inactive). For the same compound, the response is 60.6% (active) in assay [10] and 2.96% (inactive) in assay [12]. Further, in [13], the binding (% of control) was 101% (inactive). Besides, in assay [14], the efflux inhibition (fraction of control) was 0.3 (inactive). Moreover, the differentiation response in [16] is -26.4% (inactive).

For the origin of these results see PubChem BioAssay.
